From PubChem BioAssay (EPA / NIEHS) come the findings set out here.

A structure can be active in one record and inactive in another. Active and inactive are the calls of the source. How the source made its calls: active means hit-call score of the fitted dose curve at least 0.9, where 1 is the maximum; inactive means score below 0.9.

Read-out in this test: Tissue Factor, F3 (gene 2152)
The test is described as follows: BSK_LPS_TissueFactor: BioMAP Diversity Plus: LPS Assay for Tissue Factor Biomarker Activity (AID 2283084). The note with it: primary human HUVEC with PBMC; actives raise or lower the signal. The method, then: BSK_LPS is a cell-based, multiplexed-readout assay that uses umbilical vein endothelium and peripheral blood mononuclear cells, a human vascular primary cell co-culture, with measurements taken at 24 hours after chemical dosing in a 96-well plate.BSK_LPS_TissueFactor is an assay component measured in the BSK_LPS assay. It measures CD142 Tissue Factor antibody related to regulation of gene expression using ELISA technology.Data from the assay component BSK_LPS_TissueFactor was analyzed into 1 assay endpoint. This assay endpoint, BSK_LPS_TissueFactor, was analyzed with bidirectional fitting relative to DMSO as the negative control and baseline of activity. Using a type of binding reporter, gain or loss-of-signal activity can be used to understand changes in the signaling as they relate to the gene F3. Furthermore, this assay endpoint can be referred to as a primary readout, because this assay has produced multiple assay endpoints where this one serves a signaling function. To generalize the intended target to other relatable targets, this assay endpoint is annotated to the cytokine intended target family, where the subfamily is coagulation factor.
The levels of cell surface (or secreted, indicated by the prefix "s") biomarker endpoints were measured by ELISA. Overt cytotoxicity to cells in confluent adherent cultures (all systems other than the BT system) was assessed by measuring total protein levels using sulforhodamine B (SRB) staining in parallel cultures at the time of biomarker measurements, indicated as SRB endpoints. For proliferation assays for adherent cell types, individual cell types are cultured at sub-confluence and relative cell numbers quantified by SRB staining at time points optimized for each system (48 h: 3C and CASM3C systems; 72 h: BT and HDF3CGF systems; 96 h: SAg system). SRB was performed by staining cells with 0.1% SRB after fixation with 10% TCA and reading wells at 560 nm.Viability and proliferation of PBMC (T cells) was quantified by Alamar Blue reduction for the SAg and BT systems. For PBMC viability (referred to as PBMC Cytotoxicity within the assay endpoint names), cells were plated (75,000/well in a 96-well plate) and then chemical samples added for 1 h before addition of activators, SEB and TSST-1 (20 ng/mL final concentration each). Cells were incubated for 90 h. Then, Alamar Blue (20 uL/well) (Invitrogen, Cat DAL1100) was added for 6 h, and the plates were read with a fluorescence microplate reader at 546/580 nm (excitation/emission). For PBMC proliferation, cells were plated and activated as above but incubated for only 16 h prior to addition of Alamar Blue. Plates were read after 6 h.
As to `NC(=O)C(F)(F)C(F)(F)F`, the result was inactive.

For the molecule `CCNc1nc(Cl)nc(NC(C)(C)C)n1`, the outcome was inactive.

For `CCOP(=S)(OCC)SCn1nnc2ccccc2c1=O`, the result was inactive.

As to `c1cc2c3c(cccc3c1)CC2`, the result was inactive.

As for `c1ccc(OP(Oc2ccccc2)Oc2ccccc2)cc1`, the outcome was inactive.

As for `Nc1cc2c3c(c1)C(c1ccccc1)=N[C@@H](NC(=O)c1cccnc1)C(=O)N3CC2`, the outcome was inactive.

What is called AC50 is the midpoint of the concentration-response curve, whichever way the signal moves. On to `CC(C)Nc1ccc(Nc2ccccc2)cc1`, for which the AC50 is 8.74 µM (active).

`Cc1c([N+](=O)[O-])cc2c(c1[N+](=O)[O-])C(C)(C)CC2(C)C`: the result was inactive.

Consider `CC(O)C(F)(F)C(F)(F)F` (stereo not given), for which the outcome was inactive and the AC50 is 5.95 µM (active).

`O=P(OCC(Br)CBr)(OCC(Br)CBr)OCC(Br)CBr` (stereo not given): the outcome was inactive.

Consider `CCOS(=O)(=O)OCC`, for which the result was inactive.

For `O=S1(=O)OCC2C(CO1)C1(Cl)C(Cl)=C(Cl)C2(Cl)C1(Cl)Cl` (stereo not given), the result was inactive.

Turning to `CCCCOCCOP(=O)(OCCOCCCC)OCCOCCCC`, the result was inactive.

On to `O=P(Oc1ccccc1)(Oc1ccccc1)Oc1ccccc1`, for which the outcome was inactive.

On to `Nc1ccc([N+](=O)[O-])cc1Cl`, for which the result was inactive.

Regarding `N#Cc1c(-c2ccc(Cl)cc2)[nH]c(C(F)(F)F)c1Br`, the result was inactive.

As to `O=c1ssc(Cl)c1Cl`, the AC50 was 8.4 µM (active).

`c1nc[nH]n1`: the result was inactive.

Regarding `ClC(Cl)=C(c1ccc(Cl)cc1)c1ccccc1Cl`, the concentration at half-maximal activity (AC50) is 20 µM (active).

For `CCOc1ccc(C(C)(C)COCc2cccc(Oc3ccccc3)c2)cc1`, the result was inactive.

For the molecule `O=[N+]([O-])c1ccccc1`, the result was inactive.

`O=S(=O)(F)C(F)(F)C(F)(F)C(F)(F)C(F)(F)C(F)(F)C(F)(F)C(F)(F)C(F)(F)F`: the result was inactive.

With `OCC(F)(F)OC(F)(F)C(F)(F)OC(F)(F)C(F)(F)OC(F)(F)F`, the result was inactive and the AC50 was 49.8 µM (active).

Take `CCC1(c2ccccc2)C(=O)N=C(O)NC1=O` (stereo not given): the result was inactive.

As for `CCCCC(CC)COC(=O)c1c(Br)c(Br)c(Br)c(Br)c1C(=O)OCC(CC)CCCC` (stereo not given), the result was inactive.

For the molecule `[N-]=[N+]=[N-]`, the result was inactive.

With `CCOP(=S)(S)OCC`, the outcome was inactive.

As to `ClC(Cl)(Cl)c1ccccc1`, the result was inactive.

Regarding `OCC(F)(F)OC(F)(F)C(F)(F)OC(F)(F)CO`, the outcome was inactive.

Consider `c1ccc2c(c1)sc1ccccc12`, for which the result was inactive.

On to `Cc1ccc(O)cc1C`, for which the result was inactive.

For the molecule `O=C(O)C(Cl)Cl`, the outcome was inactive.

`CCN(CC)c1ccccc1`: the outcome was inactive.

As for `CC(Cl)(Cl)C(=O)O`, the outcome was inactive.

For `CCCCN(CCCC)SN(C)C(=O)Oc1cccc2c1OC(C)(C)C2`, the result was inactive.

In the case of `O=C(O)C=CC(F)(C(F)(F)F)C(F)(F)F`, the outcome was inactive.

As to `CC(C)(C)c1ccccc1OP(=O)(Oc1ccccc1)Oc1ccccc1`, the result was inactive.

As for `O=[N+]([O-])c1ccc(Cl)c(Cl)c1`, the result was inactive.
